From ChEMBL document CHEMBL4513216, “Probing the Open Global Health Chemical Diversity Library for Multistage-Active Starting Points for Next-Generation Antimalarials” (ACS Infect Dis, 2020)
The campaign covered roughly 69,000 compounds. About 8,600 (12%) showed an effect of 50% or more. This is one part of a sample in which strong results are shown more often than they occur.

Tested on: Plasmodium berghei
Experiment: Screen against P. berghei liver stage (PbLuc), transformed with Luciferase, at 10uM
Format: functional, HepG2
Details: tested at 10 uM

| SMILES | INHIBITION |
| --- | --- |
| O=C1CC(C2CCCCC2)c2c(n(C3CCCC3)[nH]c2=O)N1 (centres undefined) | 43.4% |
| CC1CCN(CC(O)CN2CCn3c(nnc3C3CC3)C2)CC1 (centres undefined) | 12.3% |
| CCN(CC)Cc1cnc2n1CCN(Cc1c(C)noc1C)CC2 | 27.5% |
| Cc1noc(NS(=O)(=O)c2ccc(Cl)s2)c1C | 44.7% |
| CC1(C)[C@@H]2CC=C(CN3CCCn4nc(CCC(=O)O)cc4C3)[C@H]1C2 | 59.1% |
| O=C(C1SCCc2sccc21)N1CCC(O)CC1 (centres undefined) | 20.1% |
| CC(=O)N1CCCC1c1nccnc1Nc1cccc(C)n1 (centres undefined) | 39.2% |
| COC(=O)[C@H]1CN(C(=O)c2cscn2)C[C@@H]1c1ccc(F)cc1 | 32.8% |
| CC(C)NC1CCc2c(ccc(=O)n2CCN2CCOCC2)C1 (centres undefined) | 73.2% |
| CCC(C)c1csc(NC(=O)Cc2csc(-c3nnc[nH]3)n2)n1 (centres undefined) | 93.4% |
| Cc1cccc2[nH]cc(CC(=O)N3CCC(Nc4cccnn4)CC3)c12 | 24% |
| CN(C)CCN1CCC2(CCN(C(=O)c3ccc(F)cc3)CC2)C1=O | 56.6% |
| CC(C)CCc1nc(CN2CCOC(Cn3cncn3)C2)cs1 (centres undefined) | 36.1% |
| Cc1cnn(CCNCc2nc(-c3ccsc3)oc2C)c1 | 47.4% |
| COc1cc2c(cc1OC)C(=O)C(Sc1nncn1C)C2 (centres undefined) | 6.67% |
| CNc1nc(CNC(=O)Nc2ccc(OC(C)C)cc2C)cs1 | 57.2% |
| O=C1CC(c2cccs2)Cc2nc(O)c(C(=O)N3CCCC3)cc21 (centres undefined) | -60.7% |
| Cn1cnc2c1CCN(CCS(=O)(=O)c1ccccc1)C2 | 24.4% |
| Cc1noc([C@@H]2C[C@H]3CN(CC4CCOCC4)C[C@H]3O2)n1 | -7.7% |
| COCCOCC(=O)Nc1ccnn1-c1ccc(Cl)cc1 | 54.6% |
| Cc1nn(C)c(Cl)c1C1CCCN1Cc1nnc(C2CC2)o1 (centres undefined) | -31.1% |
| Cn1cnc2c1C(COCC1CCOCC1)CN(Cc1ccccn1)C2 (centres undefined) | 36.9% |
| COCCNc1nnc(-c2ccc(C)nc2)s1 | -74.5% |
| Fc1ccccc1CN1CCCC(NC2CCOCC2)C1 (centres undefined) | 49.4% |
| Cc1nc(C)n(CCNS(=O)(=O)NCc2ccccc2)n1 | 49.9% |
| CCN(C(=O)CN1CCn2c(nnc2C2CC2)C1)C1=CCCCC1 | 51.2% |
| O=C(O)[C@@H]1CN(C(=O)c2ccc(Cl)cc2)C[C@H]1c1cccc(F)c1 | 13.3% |

| SMILES | INHIBITION |
| --- | --- |
| O=C(c1cccnc1)N1CCC2(CC1)COCCN(c1ncccn1)C2 | 16.8% |
| CCc1nccn1C1CCCN(C(=O)c2cnc3ccccc3n2)C1 (centres undefined) | 29.2% |
| Cc1ccc(CNC(=O)CNCC2CCN(CCO)CC2)s1 | 10.6% |
| O=C1CN([C@@H]2CC[C@@H](NS(=O)(=O)c3ccccc3)[C@H]2O)CCN1 | 4.5% |
| Cc1cnn(CC2CN(Cc3noc(C4CC4)n3)CCO2)c1 (centres undefined) | -12.2% |
| O=C1CC2(CCCNC2)C(=O)N1Cc1cccc(F)c1 (centres undefined) | 0.112% |
| CC1CCN(CCCNC(=O)c2ccc(N(C)S(C)(=O)=O)cc2Cl)CC1 | 79.2% |
| O=S1(=O)NC[C@H]2CCN(Cc3ccccc3)CC[C@H]21 | 12.7% |
| Cn1nnnc1SCC1COc2ccccc2O1 (centres undefined) | 35.2% |
| Clc1ccc2cccnc2c1CNC1CCc2ncnn2C1 (centres undefined) | -92.9% |
| CC(C)c1nn(C)c(N(C)C)c1CNCc1ccc(CO)c(F)c1 | 23.7% |
| OC(CNC1CCOCC1)c1cccc(OCc2ccccc2)c1 (centres undefined) | 46.1% |
| Cc1ccc(-c2nc(CN3CCN(S(=O)(=O)N(C)C)CC3)cs2)o1 | 52.1% |
| CS(=O)(=O)N1CCN(Cc2csc(-c3ncccn3)n2)CC1 | 56.8% |
| Cc1ccc(CNCc2nnc3n2CC(C(F)(F)F)CC3)cc1 (centres undefined) | 45.1% |
| O=C(c1ccco1)N1CCc2ncnc(Oc3cccnc3)c2CC1 | 29% |
| O=C(CCc1nc(-c2ccccn2)no1)N1CCCC1c1ccsc1 (centres undefined) | 7.08% |
| Cc1ccc(C(=O)NC2CCCN(CC(N)=O)C2)c(=O)[nH]1 (centres undefined) | 9.63% |
| c1ccc(CO[C@H]2CO[C@@]3(CCN(Cc4ccoc4)C3)C2)nc1 | 14.2% |
| Cc1ccc2nc(CNCCCN3CCCC3=O)cc(O)c2c1 | 31.7% |
| Cn1cccc1C(=O)N1CCO[C@@H]2CN(Cc3nccs3)C[C@@H]2C1 | -28.5% |
| CC1COCCN1C(=O)c1cnccn1 (centres undefined) | 53.5% |
| Cn1cc(CN2CCC3(CCCN(Cc4ccccn4)C3)CC2)cn1 | -3.19% |
| CCOc1ccc(NC(C)=O)cc1S(=O)(=O)Nc1nnc(C)s1 | 21.8% |
| O=C(c1cccs1)N1CCC(Cn2nc(-c3ccco3)ccc2=O)CC1 | 33.5% |
| CCn1c(C2CCN(C(=O)c3cc(CC(C)C)on3)CC2)nn(C)c1=O | 21.8% |
| CN(C)c1nccc(N2CCO[C@H]3CN(Cc4ccsc4)C[C@H]32)n1 | 65.1% |
